The record followed here is PubChem BioAssay AID1240 (Sanford-Burnham Center for Chemical Genomics, 2008).

Screen size: about 50,000 compounds; about 800 (1.6%) showed an effect of 50% or more. What follows is part of a selection rich in strong results, with near analogues and random picks from the rest.

The target in the assay is Bcl-2-like protein 10 (Homo sapiens) (UniProt Q9HD36). Put plainly: Phenotype converters, Bcl-B/TR3 peptide binding displacement, primary biochemical FP (AID 1240).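 Note: 0% = Bcl-B with tracer peptide and DMSO and 100% = tracer peptide lacking Bcl-B.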 The following applies: GST-Bcl-B / FITC-TR3 peptide fluorescence polarization; stronger effect = higher value; compound at 3.75 mg/L. A general note: Fluorescence polarisation rises when a labelled molecule tumbles more slowly, as on binding a larger partner.
Chain of Bcl-2-like protein 10 (Homo sapiens) (Q9HD36 whole entry, looked up): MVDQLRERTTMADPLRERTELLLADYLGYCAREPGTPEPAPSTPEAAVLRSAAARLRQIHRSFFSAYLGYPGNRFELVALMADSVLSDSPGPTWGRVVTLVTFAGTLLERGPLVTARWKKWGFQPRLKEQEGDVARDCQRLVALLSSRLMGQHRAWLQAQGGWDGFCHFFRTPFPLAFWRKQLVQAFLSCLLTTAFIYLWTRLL
For the compound `COc1cc(/C=N/NC(=O)CSCc2ccc([N+](=O)[O-])cc2)cc(OC)c1OC`, the displacement came out at 1.6%.

For the compound `O=Cc1cn(-c2ccccc2)nc1-c1ccc(Cl)cc1`, the displacement was 7.5%.

As for `COc1ccc2nc(NS(=O)(=O)c3ccc(Cl)cc3)c(Nc3ccc4[nH]c(=O)[nH]c4c3)nc2c1`, the displacement turned out to be -2.9%.

As for `O=C1c2ccccc2C(=O)c2c1cc(NC1CCCCC1)c1nsnc21`, the displacement is 15.8%.

Take `N#C/C(=C\c1ccc(-c2ccccc2)o1)C(=O)Nc1ccc(C#N)cc1`: the displacement was found to be 168%.

On to `N#C/C(=C\c1ccc(-c2ccc(Br)cc2)o1)c1nc2ccccc2[nH]1`, for which the displacement came to 2.1%.

With `CCN(CC)c1ccc(NC(=O)c2ccc(Br)cc2)cc1`, the displacement is 9.2%.

For `O=C(O)CN1C(=O)/C(=C\c2ccc(-c3ccccc3Cl)o2)SC1=S`, the displacement was -121%.

For the compound `O=c1cc(C(F)(F)C(F)(F)F)c2cc3c4c(c2o1)CCCN4CCC3`, the displacement stood at 66.7%.

Regarding `N#C/C(=C(/O)C(c1ccccc1)c1ccccc1)c1nc2ccccc2s1`, the displacement is -3.6%.

For the compound `CCC(C)(C)C1CCc2c(sc(NC(=O)c3cnccn3)c2C(=O)OC)C1` (stereo not drawn), the displacement came out at 6.1%.

Take `COc1ccc(/C=C/C(=O)c2ccc(Br)cc2)cc1[N+](=O)[O-]`: the displacement is 12.9%.

Regarding `CCOC(=O)C1=C(C)N=c2s/c(=C\c3ccc(O)c(OC)c3)c(=O)n2C1c1cccc(OC)c1` (stereo not drawn), the displacement turned out to be -2.1%.

As to `CCN1C(=O)c2cccc3c(NC(=O)c4ccc(Oc5ccccc5)cc4)ccc1c23`, the displacement turned out to be -14.2%.

Turning to `COc1ccc(OC)c(/C=C/C(=O)Oc2cc(C)cc(C)c2)c1`, the displacement is 11.8%.

Turning to `COC(=O)Cn1cc(/C=C2\C(=O)NC(=O)N(c3cccc(F)c3)C2=O)c2ccccc21`, the displacement was 35.8%.

For `Cc1cc(C)cc(N=CC2=C(O)CC(c3ccccc3)CC2=O)c1` (stereo not drawn), the displacement stood at 84.1%.

As to `Brc1ccc(C=NN2CCN(Cc3ccccc3)CC2)cc1`, the displacement is -17.6%.

Regarding `O=C(O/C(=C/c1nccn1Cc1ccc(Cl)cc1)c1ccccc1)c1ccccc1`, the displacement was -1.2%.

As for `O=[N+]([O-])c1ccccc1S(=O)(=O)NCc1ccc2c(c1)OCO2`, the displacement is -3.4%.

For the compound `O=C(CCN1C(=O)c2ccccc2C1=O)Nc1ccccc1C(=O)N1CCOCC1`, the displacement was 10%.

Regarding `CC(=O)N(Cc1ccc2c(c1)OCO2)C1CC(=O)N(c2cccc(Cl)c2)C1=O` (stereo not drawn), the displacement was found to be 16%.

`COc1ccc(C2C(C(=O)c3cccs3)=C(O)C(=O)N2c2nncs2)cc1OC` (stereo not drawn): the displacement was 84.6%.

As to `CC(C)CNC(=O)c1cccc(NC(=O)CN2C(=O)c3ccccc3C2=O)c1`, the displacement was 13.8%.

Take `COCCOC(=O)c1c(C)oc2ccc(OCc3c(F)cccc3Cl)cc12`: the displacement is 6.9%.

For `O=C1NC(=S)NC(=O)C1=Cc1cn(CCOc2ccc(Br)cc2)c2ccccc12`, the displacement is 9.1%.

Consider `COc1cccc(N=Cc2c(O)n(-c3cc(OC)ccc3OC)c(=O)[nH]c2=O)c1`, for which the displacement was -2%.

As for `CN1CCc2c(sc3c2C(=O)NC(c2ccc(Cl)s2)N3)C1` (stereo not drawn), the displacement was 4%.

For the compound `COc1ccc(CN2CCN(C3CCN(Cc4ccccc4)CC3)CC2)cc1Br`, the displacement is -9.1%.

Consider `O=C(Oc1ccc(/C=N/O)cc1)c1ccc(Br)cc1`, for which the displacement is 1.6%.

Regarding `CC(C)C1=NN2C(=N)/C(=C/c3ccc(-c4ccc([N+](=O)[O-])cc4)o3)C(=O)N=C2S1`, the displacement stood at 111%.

Consider `CC(C)C1=NN2C(=N)/C(=C/c3ccc(-c4ccc(F)c(Cl)c4)o3)C(=O)N=C2S1`, for which the displacement was determined as 146%.

For the compound `C=CCN1C(=O)/C(=C\c2cc(Cl)ccc2OCc2ccccc2F)SC1=S`, the displacement was found to be 60.2%.

Turning to `O=C(Nc1ccc(NC(=O)c2ccc(-c3ccc(Cl)cc3Cl)o2)cc1)c1ccccc1`, the displacement stood at 83.5%.

As for `COc1cc(/C=c2\sc3nc4ccccc4n3c2=O)cc(Cl)c1OCc1ccccc1Cl`, the displacement is 2.3%.

Take `COc1ccc(/C=c2/sc3nc(-c4ccc(C(C)(C)C)cc4)nn3c2=O)cc1`: the displacement is 11.3%.

Take `CC(C)N(Cc1ccccc1)S(=O)(=O)c1ccc(F)cc1`: the displacement is 12.3%.

Turning to `CC(C(=O)O)N1C(=O)/C(=C/c2ccc3c(c2)OCO3)SC1=S` (stereo not drawn), the displacement was found to be 9.1%.

With `CN1/C(=C\C=N\Nc2ccc([N+](=O)[O-])cc2)C(C)(C)c2ccccc21`, the displacement turned out to be -4.6%.

Consider `C/C(NCc1ccccc1)=C(\C#N)C(=O)NCc1ccccc1`, for which the displacement came to -2.4%.

Consider `COc1cccc2cc(-c3nc(-c4ccc(Cl)c(Cl)c4)cs3)c(=O)oc12`, for which the displacement turned out to be 0.1%.

Take `C=C(Br)Cn1c(C)nc2ccccc21`: the displacement was 14.6%.

As for `COC(=O)c1cc(C(=O)Nc2ccccn2)cc([N+](=O)[O-])c1`, the displacement was -1.3%.

With `COc1ccc(-n2nnnc2C(Cl)(Cl)c2nnnn2-c2ccc(OC)cc2)cc1`, the displacement stood at 5.8%.

`O=C(Nc1c(C(=O)Nc2cccc(Cl)c2)cnn1-c1ccccc1)c1ccccc1Cl`: the displacement turned out to be 83%.

For the compound `CC(C)(C)c1cc(C2=C(N3CCOCC3)C(=O)c3ccccc3C2=O)cc(C(C)(C)C)c1O`, the displacement was determined as 11.6%.

For the compound `O=C(CC(c1ccccc1)c1ccccc1)Nc1ccccc1Br`, the displacement is -11.6%.

For the compound `Cc1cc(/C=C2\C(=O)NC(=S)N(c3ccc(Cl)cc3)C2=O)c(C)n1C`, the displacement was 29.5%.

In the case of `Cc1cccc(N2C(=O)Cn3c2nc2c3c(=O)n(C)c(=O)n2C)c1`, the displacement is -5.8%.

Turning to `COc1ccc(S(=O)(=O)N(CC(=O)N2CCN(c3ccccc3)CC2)c2ccc(C)cc2)cc1OC`, the displacement turned out to be 6.1%.

As for `CC(C)NC(=O)C1CC1(c1ccccc1)c1ccccc1` (stereo not drawn), the displacement was 4.7%.

Take `CCOc1cc(/C=C2/C(=O)NC(=O)N(c3ccccc3)C2=O)ccc1OCc1ccc([N+](=O)[O-])cc1`: the displacement is 75.9%.

Regarding `COc1ccc(-n2c(=O)c3c4c(sc3n3c(SCC(N)=O)nnc23)CCCC4)cc1`, the displacement is 0.7%.

For `COc1ccc(-c2ccc(-c3nnc(-c4cccc(C)c4)o3)cc2)cc1`, the displacement turned out to be -5.4%.

For `O=C(Oc1ccc(/C=N/NS(=O)(=O)c2ccc(Cl)cc2)cc1)c1ccco1`, the displacement amounted to 6.4%.

Consider `COc1ccc(/C(O)=C/c2nc3ccccc3[nH]c2=O)cc1`, for which the displacement was 6.8%.

As to `O=C(ON=C1c2ccccc2-c2ccccc21)c1ccc(Cl)cc1Cl`, the displacement was 13.1%.

Consider `COc1ccc(/C=C2/SC(=O)N(CC(=O)Nc3cc(C)on3)C2=O)cc1OC`, for which the displacement was determined as 12.8%.

On to `CCOc1ccccc1NC(=O)c1c(NC(=O)c2ccccc2Br)sc2c1CCCC2`, for which the displacement came out at -3.8%.

Turning to `CC(=O)NC1=NC(=O)/C(=C\c2ccc(-c3ccc(Cl)c(C(=O)O)c3)o2)S1`, the displacement turned out to be -115%.

For the compound `CC(=O)c1cccc(NC(=O)/C(=C\c2cccnc2)NC(=O)c2ccccc2)c1`, the displacement is -5.3%.

With `COc1ccc(-c2cc(C(F)(F)F)n3nc(C(=O)NCCCn4ccnc4)c(Cl)c3n2)cc1`, the displacement stood at 105%.

Consider `COc1ccc(S(=O)(=O)N(Cc2ccccc2)c2ccccc2C(=O)N2CCOCC2)cc1`, for which the displacement is -1.1%.

Turning to `COc1cc(Br)cc(/C=C(\C#N)C(=O)NC2CCCCC2)c1O`, the displacement was determined as -5.3%.

Take `CCSC1C(C)=C(C)C(=O)N1C(C)(C)c1cc(Cl)cc(Cl)c1` (stereo not drawn): the displacement is 21.2%.

As to `O=C1S/C(=C\c2ccc(Br)o2)C(=O)N1c1ccc(Cl)cc1`, the displacement was determined as 88.9%.

On to `O=C(/C=C/c1ccccc1)Nc1nc2ccc(Br)cc2s1`, for which the displacement amounted to 15%.

With `O=C(COc1ccc2cc(-c3nc4ccccc4s3)c(=O)oc2c1)OCc1ccccc1`, the displacement amounted to 53.3%.

Take `C#CCOC(=O)/C(=C/c1ccc(F)cc1)NC(C)=O`: the displacement is -8.4%.

As to `Cc1ccc(-c2ccc(C(=O)Nc3ccc(N4CCOCC4)cc3)o2)cc1Cl`, the displacement is 10.8%.

In the case of `COc1ccc(C(=O)N2CCN(Cc3cccc(Oc4ccccc4)c3)CC2)cc1OC`, the displacement came out at 6.4%.

With `CCCCNC(=O)/C(=C/c1ccc(C)o1)NC(=O)c1ccccc1`, the displacement is 13.1%.

In the case of `COC(=O)c1sccc1NC(=O)c1cc(-c2cccs2)nc2ccccc12`, the displacement was determined as 60.4%.
